Experimental data: the supplement of paper PMC9948646

Each molecule was assayed on gramicidin D channels in DC22:1PC lipid vesicles (bilayer-modifying potency) (assay: initial Tl+ fluorescence quench rate relative to no-drug control (NormRate, gramicidin monomer-dimer shift) (ratio (fold of control)); higher = stronger bilayer-modifying effect (equilibrium shifted toward conducting dimers), active = 1.5 or more). Conditions: 10 µM; lipid concentration 50 µM; temperature: 25 °C.
Protocol: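 Stopped-flow fluorescence quench assay: ANTS-loaded DC22:1PC large unilamellar vesicles doped with gramicidin D (1:2000), 50 µM lipid, equilibrated 10 min with 10 µM drug (0.1% DMSO), mixed with Tl+ quench buffer at 25°C. Initial quench rate (Tl+ influx) was fitted with a modified stretched exponential and normalised to the no-drug control rate (NormRate); duplicates from two independent LUV preparations (triplicates for 7 drugs).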

Structure (SMILES) | initial Tl+ fluorescence quench rate
FC(F)(F)c1cc(NCCc2ccccc2)nc(-c2ccccn2)n1 | 1.31 (inactive)
CC(C)[C@H](C(=O)Nc1ccc(S(=O)(=O)N(C)C)cc1)c1ccc(Cl)cc1 | 4.3 (active)
Cc1ccc2nc(Cl)c(CNCc3cccs3)cc2c1 | 1.03 (inactive)
CCc1nc2ccc(C(=O)NCc3ccc4c(c3)OCO4)cn2c1N(C)Cc1cccs1 | 2.01 (active)
O=C(C1CCN(c2nnnn2-c2ccccc2)CC1)N1CCc2ccccc2C1 | 1.23 (inactive)
C[C@@]1(COc2ccc(N3CCC(Oc4ccc(OC(F)(F)F)cc4)CC3)cc2)Cn2cc([N+](=O)[O-])nc2O1 | 1.1 (inactive)
COc1ccccc1[C@H](C)NCC(=O)Nc1cc(C(F)(F)F)ccc1Cl | 1.17 (inactive)
CS(=O)(=O)c1ccccc1C(=O)N(Cc1ccccc1)c1ccccc1 | 1.09 (inactive)
CC[C@H](NC(=O)c1ccccc1NC(=O)c1ccc(C)cc1)C(=O)OC | 1.32 (inactive)
C[C@H](C(N)=O)N1CCCC[C@@H]1c1ccc(OCc2cccc(F)c2)cc1 | 2.68 (active)
O=C(Nc1ccccc1)c1ccc(-c2cc3ccncc3cc2OC2CCNCC2)s1 | 1.8 (active)
Cc1nn2c(O)c3c(nc2c1-c1ccc(F)cc1)CCCC3 | 1.07 (inactive)
O=C(NC1CC1)c1ccc(N2CCOc3ccc(Cl)cc32)s1 | 3.52 (active)
O=C(c1ccc(F)cc1)N(CCNc1ccccc1)c1ccccc1 | 1.36 (inactive)
O=C(CCC1CCCCC1)Nc1cccc(-c2nnc(-c3ccco3)o2)c1 | 1.57 (active)
